Here are results for eight compounds from PubChem BioAssay (NCI).

Common to all, as to experiment: NCI-60 one-dose screen, 48 h (100 = growth as untreated, 0 = no growth, -100 = all killed)
One experiment relates to K-562 leukemia. The conditions noted are these: 10 µM unless noted.
For a further experiment, the system named is MALME-3M melanoma. The conditions noted are these: 10 µM unless noted.
The test system of a further experiment is MDA-MB-231 breast. Conditions: 10 µM unless noted.
Another experiment deals with RXF 393 renal. The conditions noted are these: 10 µM unless noted.
Another experiment relates to SF-268 CNS. Conditions: 10 µM unless noted.
The subject of another experiment is SF-295 CNS. Conditions: 10 µM unless noted.
The subject of the next experiment is SF-539 CNS. Conditions: 10 µM unless noted.
A further experiment relates to UACC-257 melanoma. The conditions noted are these: 10 µM unless noted.
The test system of a further experiment is M14 melanoma. Conditions: 10 µM unless noted.
The test system of a further experiment is HCT-15 colon. Conditions: 10 µM unless noted.
A further experiment deals with HT29 colon. The conditions noted are these: 10 µM unless noted.
The next experiment concerns SNB-75 CNS. The conditions noted are these: 10 µM unless noted.
In another experiment the test system is SNB-19 CNS. The conditions noted are these: 10 µM unless noted.
The next experiment has as its system U251 CNS. Conditions: 10 µM unless noted.
The subject of the next experiment is PC-3 prostate. Conditions: 10 µM unless noted.
A further experiment relates to SK-MEL-5 melanoma. Conditions: 10 µM unless noted.
A further experiment has as its system UACC-62 melanoma. The conditions noted are these: 10 µM unless noted.
For another experiment, the system named is LOX IMVI melanoma. Conditions: 10 µM unless noted.
The subject of the next experiment is SK-MEL-28 melanoma. Conditions: 10 µM.
For the next experiment, the system named is SK-MEL-2 melanoma. The conditions noted are these: 10 µM unless noted.

About 83,000 compounds went through this panel and 20% of them were active in at least one assay; those are over-represented in the sample as a whole.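 Assay: single dose, 48 h. Readout: percent growth (0 = no net growth; negative = cell death). Active: <10.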 Values without a mark were called inactive. Calls of active or inactive are those of the source.

As for `CC1=C(C(=O)OCC2CCN(C(=O)OC(C)(C)C)CC2)[C@@H](c2cccc(C#N)c2)C2=C(CC(C)(C)CC2=O)N1`, the growth in the experiment on K-562 leukemia was 25.5%; with MALME-3M melanoma it was 48.5%; in the experiment on MDA-MB-231 breast it was 61.1%; with RXF 393 renal, 71%; in the experiment on SF-268 CNS, 50.5%; in the experiment with SF-295 CNS, 27.5%. Besides, the growth is 41.7% in the experiment with SF-539 CNS; 61.4% with UACC-257 melanoma; 35.7% in the experiment with M14 melanoma; 19.5% with HCT-15 colon; 18.3% in the experiment with HT29 colon; 56.9% in the experiment on SNB-75 CNS. In addition, the growth was 43% with SNB-19 CNS; 41.4% with U251 CNS; 48% in the experiment on PC-3 prostate; 3.59% (active) with SK-MEL-5 melanoma; 43% in the experiment with UACC-62 melanoma; 9.5% (active) in the experiment on LOX IMVI melanoma. The values for the growth with SK-MEL-28 melanoma and with SK-MEL-2 melanoma were 61.3% and 70.4%, respectively.
Take `Cn1c(/C=C(\C#N)c2cccc(C(F)(F)F)c2)nc2c(N3CCOCC3)nc(Cl)nc21`: the growth is -12.2% (active) in the experiment on K-562 leukemia; -21.8% (active) in the experiment with MALME-3M melanoma; -70.1% (active) in the experiment on MDA-MB-231 breast; -92.2% (active) with RXF 393 renal; -50.8% (active) in the experiment with SF-268 CNS; 85.1% in the experiment on SF-295 CNS. For the same compound, the growth in the experiment on SF-539 CNS is -79.9% (active); in the experiment with UACC-257 melanoma it was -64.5% (active); in the experiment with M14 melanoma, -77.3% (active); in the experiment on HCT-15 colon, -37.3% (active); in the experiment with HT29 colon, -41.5% (active); in the experiment on SNB-75 CNS it was -22.7% (active). The growth was 56.3% in the experiment on SNB-19 CNS; 2.31% (active) in the experiment on U251 CNS; -42.6% (active) in the experiment on PC-3 prostate; 9.34% (active) with SK-MEL-5 melanoma; -81.1% (active) in the experiment on UACC-62 melanoma; -87.9% (active) in the experiment with LOX IMVI melanoma. Also, the results for the growth in the experiment with SK-MEL-28 melanoma and in the experiment on SK-MEL-2 melanoma were -87.2% (active) and -21.2% (active), respectively.
Take `CCOC(=O)c1sc(-c2ccc(OS(=O)(=O)C[C@]34CCC(CC3=O)C4(C)C)c(C=O)c2)nc1C`: the growth was 7.5% (active) in the experiment on K-562 leukemia; 38.1% with MALME-3M melanoma; 19.7% in the experiment on MDA-MB-231 breast; 52.9% in the experiment with RXF 393 renal; 15% in the experiment with SF-268 CNS; 26.2% in the experiment on SF-295 CNS. The growth in the experiment with SF-539 CNS was 43.2%; in the experiment on UACC-257 melanoma, 4.31% (active); with M14 melanoma, 3.97% (active); in the experiment with HCT-15 colon, 5.75% (active); with HT29 colon, 6.26% (active); in the experiment on SNB-75 CNS, -2.85% (active). Also, the growth with SNB-19 CNS is 18%; in the experiment with U251 CNS, -9.73% (active); with PC-3 prostate, 25.8%; in the experiment on SK-MEL-5 melanoma it was 16.8%; with UACC-62 melanoma it was 25%; in the experiment on LOX IMVI melanoma, -32.1% (active). Moreover, the growth was 52.6% in the experiment on SK-MEL-28 melanoma and 12.8% with SK-MEL-2 melanoma.
On to `O=C1NC(=O)C(=Cc2cn(Cc3cn(Cc4ccc(Cl)cc4Cl)nn3)c3ccccc23)C(=O)N1`, for which the growth in the experiment on K-562 leukemia was 75.5%; with MALME-3M melanoma it was 91.5%; in the experiment with MDA-MB-231 breast, 81.9%; in the experiment on RXF 393 renal it was 85.2%; in the experiment with SF-268 CNS, 84.8%; in the experiment with SF-295 CNS, 89.6%. For the same compound, the growth is 93% in the experiment with SF-539 CNS; 95.8% in the experiment on UACC-257 melanoma; 96.8% in the experiment with M14 melanoma; 90.4% in the experiment on HCT-15 colon; 111% with HT29 colon; 75.4% in the experiment on SNB-75 CNS. Also, the growth in the experiment with SNB-19 CNS is 88.5%; in the experiment with U251 CNS, 91%; with PC-3 prostate it was 89.6%; with SK-MEL-5 melanoma, 69.5%; in the experiment with UACC-62 melanoma, 67.6%; in the experiment on LOX IMVI melanoma it was 80.1%. Moreover, the results for the growth in the experiment on SK-MEL-28 melanoma and in the experiment on SK-MEL-2 melanoma were 107% and 79.3%, respectively.
As for `Nc1nonc1-n1nncc1-c1cccnc1`, the growth was 105% with K-562 leukemia; 96.1% in the experiment with MALME-3M melanoma; 111% in the experiment on MDA-MB-231 breast; 115% in the experiment with RXF 393 renal; 106% with SF-268 CNS; 98.2% in the experiment with SF-295 CNS. Moreover, the growth in the experiment with SF-539 CNS was 102%; in the experiment with UACC-257 melanoma, 112%; in the experiment on M14 melanoma, 104%; with HCT-15 colon, 101%; in the experiment on HT29 colon, 107%; in the experiment on SNB-75 CNS it was 81.2%. Further, the growth with SNB-19 CNS was 129%; in the experiment with U251 CNS, 101%; in the experiment on PC-3 prostate, 105%; with SK-MEL-5 melanoma, 106%; with UACC-62 melanoma it was 112%; in the experiment with LOX IMVI melanoma, 98.3%. Also, the growth with SK-MEL-28 melanoma is 105%; in the experiment on SK-MEL-2 melanoma it was 111%.
For `Cc1ccc2cc3c(N)c4c(C)ccc(C)c4nc3nc2c1`, the growth in the experiment on K-562 leukemia is -18.6% (active); in the experiment on MALME-3M melanoma, -77% (active); in the experiment with MDA-MB-231 breast it was 7.18% (active); in the experiment with RXF 393 renal it was 45.1%; in the experiment on SF-268 CNS, 17.4%; in the experiment on SF-295 CNS, -45.8% (active). Also, the growth was -68% (active) in the experiment with SF-539 CNS; -78.8% (active) in the experiment with UACC-257 melanoma; -79.1% (active) in the experiment on M14 melanoma; 10.8% in the experiment with HCT-15 colon; 4.73% (active) in the experiment on HT29 colon; 41.2% with SNB-75 CNS. Moreover, the growth with SNB-19 CNS was 80.2%; with U251 CNS, -5.79% (active); in the experiment with PC-3 prostate it was 63.9%; in the experiment on SK-MEL-5 melanoma, 11.8%; with UACC-62 melanoma, -73% (active); in the experiment on LOX IMVI melanoma it was -53.8% (active). Also, the growth with SK-MEL-28 melanoma is -80.6% (active); with SK-MEL-2 melanoma it was -33.2% (active).
For `O=c1c2cc(F)ccc2sc2c(Nc3ccncc3)nc3ccccc3c12`, the growth with K-562 leukemia is -47.1% (active); with MALME-3M melanoma, 22%; in the experiment on MDA-MB-231 breast, -89.7% (active); in the experiment on RXF 393 renal, -42% (active); in the experiment with SF-268 CNS it was -10.4% (active); in the experiment on SF-295 CNS, 101%. In addition, the growth is 70.8% with SF-539 CNS; 113% in the experiment on UACC-257 melanoma; -27.2% (active) with M14 melanoma; -70.5% (active) in the experiment with HCT-15 colon; -58.1% (active) in the experiment with HT29 colon; 56.5% with SNB-75 CNS. The growth in the experiment with SNB-19 CNS is 25.5%; with U251 CNS it was -33% (active); in the experiment with PC-3 prostate, -10.7% (active); in the experiment with SK-MEL-5 melanoma it was 75%; in the experiment with UACC-62 melanoma it was 66.7%; with LOX IMVI melanoma, -66.7% (active). The growth in the experiment on SK-MEL-28 melanoma was 87.7%; in the experiment on SK-MEL-2 melanoma it was 99.5%.
For the compound `COc1ccc(N)c(-c2cc3c(c4c2[nH]c2ccc(OC)cc24)CCCC3)c1`, the growth was 76.8% in the experiment with K-562 leukemia; 108% in the experiment on MALME-3M melanoma; 77.6% with MDA-MB-231 breast; 87.1% in the experiment on RXF 393 renal; 73.8% in the experiment on SF-268 CNS; 88.8% in the experiment on SF-295 CNS. In addition, the growth in the experiment on SF-539 CNS is 98%; with UACC-257 melanoma, 67.9%; in the experiment with M14 melanoma it was 78.5%; with HCT-15 colon it was 58.6%; in the experiment with HT29 colon, 76.1%; with SNB-75 CNS, 70.9%. Moreover, the growth in the experiment on SNB-19 CNS was 88.5%; in the experiment on U251 CNS, 74.3%; in the experiment on PC-3 prostate, 52.9%; in the experiment on SK-MEL-5 melanoma it was 94.7%; in the experiment with UACC-62 melanoma, 69.5%; with LOX IMVI melanoma, 83.1%. Also, the growth was 97.7% with SK-MEL-28 melanoma and 95.4% in the experiment on SK-MEL-2 melanoma.
